These results are taken from publication PMC7819943, “Rice protein-binding microarrays: a tool to detect cis-acting elements near promoter regions in rice”.

Over roughly 68,000 sequences, “fluorescence intensity (a.u.)” has its median near 9,100; the highest 2% begin near 16,000. This is one part of a sample in which the highest values are shown more often than they occur.

OsWRKY34, sequence (Q0JBA9 entry or part of it): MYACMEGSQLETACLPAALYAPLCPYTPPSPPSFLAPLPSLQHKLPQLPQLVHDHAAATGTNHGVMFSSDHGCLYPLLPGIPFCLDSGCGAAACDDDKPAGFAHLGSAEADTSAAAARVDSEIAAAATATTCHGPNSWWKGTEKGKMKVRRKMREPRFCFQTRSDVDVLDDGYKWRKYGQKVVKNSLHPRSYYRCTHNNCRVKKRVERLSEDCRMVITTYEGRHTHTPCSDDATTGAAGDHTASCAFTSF

For the assay, the target named is OsWRKY34 (Oryza sativa, UniProt Q0JBA9 1-250). The assay is described as follows: protein-binding microarray (RPBM); PBS, 2% BSA, 51.3 ng/ul salmon testes DNA, 50 uM zinc acetate, 200 nM TF, 25 C, 1 h; high values mean tight binding. The note with it: protein: recombinant; tags: N-terminal polyhistidine and DsRed monomer fusion (pET32a); label: CyDye5-dUTP incorporated in the synthesized complementary strand; 3' TTTTT single-stranded linker to array surface; dsDNA, one strand shown. The method, boiled down:
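The binding signal is fluorescence intensity per array feature (arbitrary units). Readings came from an Axon 4000B scanner after a washed, 2% BSA-blocked, double-stranded custom Agilent array had been incubated for 1 h at 25 °C with 200 nM protein and 50 µM zinc acetate. The protein was a Ni–NTA-purified transcription factor fused N-terminally to polyhistidine and DsRed, expressed in E. coli BL21-CodonPlus.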
As to “CTTTTTATCTCAAATTTGAAAACTTTCAACTTGGATTTGACGGAGTCACCTAGTGCAG”, the binding signal is 8520 fluorescence intensity (a.u.).

For the sequence “CACACACTCTCCGGTTTTTTTTTCCTTTTCATTTTTTTCTCGGAGTCACCTAGTGCAG”, the binding signal is 28000 fluorescence intensity (a.u.).

Consider “GCCCGTCTTCGTCCAGTTCCTGATCAGGTATGGTCCTTCTCGGAGTCACCTAGTGCAG”, for which the binding signal is 8060 fluorescence intensity (a.u.).

For “GGAGGAGGGGCGGCGGAGCGGGTGGTGGGGAGGCGACATGCGGAGTCACCTAGTGCAG”, the binding signal is 17900 fluorescence intensity (a.u.).

Take “CACTCTCTCTCGCTGTCTTTCTCTCCTTCCATTTCATTTCCGGAGTCACCTAGTGCAG”: the binding signal is 8250 fluorescence intensity (a.u.).

As to “GGTTATGGGCGGGTTGAGCAATGTTTTTCATGATTAGTCTCGGAGTCACCTAGTGCAG”, the binding signal was 18600 fluorescence intensity (a.u.).

For the sequence “GGCACGCTACTACTCCTACTATATGATAAAAAAACACTACCGGAGTCACCTAGTGCAG”, the binding signal was 8150 fluorescence intensity (a.u.).

“GCGAACCGCGAATACAATAGCCGGCGCCCCGCGCGTACACCGGAGTCACCTAGTGCAG”: the binding signal was 8070 fluorescence intensity (a.u.).

In the case of “CAGGGTTTGGATGTGGATATGGTTTCTTCAAGGGTATTTTCGGAGTCACCTAGTGCAG”, the binding signal is 16400 fluorescence intensity (a.u.).

Turning to “ATCAATCTATTAGAATACTTATTACTGTATCTACTTATGTCGGAGTCACCTAGTGCAG”, the binding signal was 8690 fluorescence intensity (a.u.).

For “TATATATATATATATATATATATATATATATATGGAGTATCGGAGTCACCTAGTGCAG”, the binding signal was 24600 fluorescence intensity (a.u.).

As to “GACTCTTGCGATTCCCTCTGTTGAACTTGTTCGTTCTCCTCGGAGTCACCTAGTGCAG”, the binding signal was 10600 fluorescence intensity (a.u.).

Turning to “GCTCCGACTCCCTGTTTCCTGGTCCTCTTTTACACCGGCTCGGAGTCACCTAGTGCAG”, the binding signal was 15100 fluorescence intensity (a.u.).

As to “TACTACTCCCTCCGTTTCAAAATGTTTGACACCGTTGACTCGGAGTCACCTAGTGCAG”, the binding signal was 13100 fluorescence intensity (a.u.).

As for “AGATGATGTCATTGACCATACAAGTTGAAAATAGGAGCAACGGAGTCACCTAGTGCAG”, the binding signal is 63300 fluorescence intensity (a.u.).

As for “CCTATATCATCCTTTGATAAGATCGACTGTTTGCTATTTACGGAGTCACCTAGTGCAG”, the binding signal is 9940 fluorescence intensity (a.u.).

Turning to “ACGTATTTGTGAGGGGATTTGGTACCATTACATCTGTTTTCGGAGTCACCTAGTGCAG”, the binding signal was 8192 fluorescence intensity (a.u.).

As to “ACGCCCGCTTGATCCGCCTGCTGCGCGCGCGCGAGTTTTTCGGAGTCACCTAGTGCAG”, the binding signal was 9160 fluorescence intensity (a.u.).

Turning to “GAGACACCGACGCGTCACACCACCACGTCCGTTTCCGTACCGGAGTCACCTAGTGCAG”, the binding signal was 8300 fluorescence intensity (a.u.).

“GCAGGCGGCGGAGGATTTTTGGGAGGGGAAAACGGCGAGTCGGAGTCACCTAGTGCAG”: the binding signal was 8540 fluorescence intensity (a.u.).

For “TTCTGATATCTGGTCATATTTTTTTGAACAGGTAGCTATTCGGAGTCACCTAGTGCAG”, the binding signal was 27000 fluorescence intensity (a.u.).

“AATCGTTTTCTTTCTTGTCTTCAAACTTATTTTCCCGTTTCGGAGTCACCTAGTGCAG”: the binding signal is 9600 fluorescence intensity (a.u.).

With “ATGATACTAGCGGAGCTCACTACTTACTATTAGTCAATGTCGGAGTCACCTAGTGCAG”, the binding signal is 8330 fluorescence intensity (a.u.).

On to “GAAAATATCTGAAAGATACCGTTTGTCGTACTCCTTTTCTCGGAGTCACCTAGTGCAG”, for which the binding signal is 9000 fluorescence intensity (a.u.).

In the case of “AGGTGGAGGTGGAGGTGGAGGAGGGCGGCGGGTGGCGATGCGGAGTCACCTAGTGCAG”, the binding signal was 16500 fluorescence intensity (a.u.).

Regarding “CTCTCCTCTCCGGTCATCTCATATATACGTATCTATATCGCGGAGTCACCTAGTGCAG”, the binding signal was 8520 fluorescence intensity (a.u.).

As for “GCACGCATGCAGTTCCTTGACCAATTCTCACATCAACCACCGGAGTCACCTAGTGCAG”, the binding signal was 9100 fluorescence intensity (a.u.).

As to “ACAAATGGTCAAACGTTGGTCGAAAAGTCAACGGCGTCATCGGAGTCACCTAGTGCAG”, the binding signal is 13700 fluorescence intensity (a.u.).

On to “GGAGCGCTGGGAGGAAGGGCGTAGGGAGGGAGGGGTGAGGCGGAGTCACCTAGTGCAG”, for which the binding signal was 11600 fluorescence intensity (a.u.).

With “TCTTGTATTCTCCACTAGTCTTGGGTCATCCATTCTTCAGCGGAGTCACCTAGTGCAG”, the binding signal was 8550 fluorescence intensity (a.u.).

Turning to “ATCCCCGTGTTCTCCCCACACAAACCTTCGCGCCGCCCATCGGAGTCACCTAGTGCAG”, the binding signal was 9540 fluorescence intensity (a.u.).

Regarding “AGGAGGTGTTGTTTCTTGCGATCTTGGGTTGATTGATATGCGGAGTCACCTAGTGCAG”, the binding signal is 8460 fluorescence intensity (a.u.).

As to “TGTTGACTTTTGGATACATGTTTGACAATTCGTCTTATTTCGGAGTCACCTAGTGCAG”, the binding signal was 14700 fluorescence intensity (a.u.).

“TTCAATGACAATGTTGACTTTTTGACAAACGTTTAACCTTCGGAGTCACCTAGTGCAG”: the binding signal was 10200 fluorescence intensity (a.u.).

Consider “TTGTTTGCACCGGTTTTGACAGTTCAGGGATCGGTTGTATCGGAGTCACCTAGTGCAG”, for which the binding signal is 8200 fluorescence intensity (a.u.).

On to “GCCTTTTTAAATTTTTTTATCACATCAAAACTTTTTTATACGGAGTCACCTAGTGCAG”, for which the binding signal is 8370 fluorescence intensity (a.u.).

Consider “TTCTGTTTGGGTTTTGATTTGTTTCGGTTTGGCTGTTCTTCGGAGTCACCTAGTGCAG”, for which the binding signal was 10600 fluorescence intensity (a.u.).

As to “TTACCATGGTGCATTTACGGCTGTGATCGCTTTGTTGTACCGGAGTCACCTAGTGCAG”, the binding signal was 9370 fluorescence intensity (a.u.).

In the case of “GATTTTTAGTGAATATAATGAAATTTCATAGGGGAGGGGCCGGAGTCACCTAGTGCAG”, the binding signal was 8930 fluorescence intensity (a.u.).

Regarding “ACATTTTGACTTTTGCCAAAGTCAAACTGCTTTAAGTTTGCGGAGTCACCTAGTGCAG”, the binding signal is 11900 fluorescence intensity (a.u.).

“CATCGCCTCCGCTTCTGCTTTTTTTTTTCTTTTTTCTCGTCGGAGTCACCTAGTGCAG”: the binding signal was 10200 fluorescence intensity (a.u.).

As to “TTTATTTCCTAGATTAATTCTGATATGTTTCTATGTTTTACGGAGTCACCTAGTGCAG”, the binding signal is 9260 fluorescence intensity (a.u.).
